# Bioassay records: PubChem, National Center for Advancing Translational Sciences (NCATS)
# Hits are enriched below; roughly 9.3% of the tested compounds scored in any of these assays.
# FLuc modulator: counter-screen for miR-21 project: firefly luciferase inhibitors or activators | P08659 | purified FLuc, Km substrates, luminescence inhibition | Potency, µM (titrated, usually from 57.5 µM), for inactives: at the top dose activity change, negative = inhibition, usual class: inhibitors | actives 6.9% (n = 360,000) | AID 588342;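 note: plate controls were vehicle for no effect and reference inhibitor for full effect; nearly all actives have a fitted effect of over 55% in size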
# Target sequence (P08659 whole entry, looked up): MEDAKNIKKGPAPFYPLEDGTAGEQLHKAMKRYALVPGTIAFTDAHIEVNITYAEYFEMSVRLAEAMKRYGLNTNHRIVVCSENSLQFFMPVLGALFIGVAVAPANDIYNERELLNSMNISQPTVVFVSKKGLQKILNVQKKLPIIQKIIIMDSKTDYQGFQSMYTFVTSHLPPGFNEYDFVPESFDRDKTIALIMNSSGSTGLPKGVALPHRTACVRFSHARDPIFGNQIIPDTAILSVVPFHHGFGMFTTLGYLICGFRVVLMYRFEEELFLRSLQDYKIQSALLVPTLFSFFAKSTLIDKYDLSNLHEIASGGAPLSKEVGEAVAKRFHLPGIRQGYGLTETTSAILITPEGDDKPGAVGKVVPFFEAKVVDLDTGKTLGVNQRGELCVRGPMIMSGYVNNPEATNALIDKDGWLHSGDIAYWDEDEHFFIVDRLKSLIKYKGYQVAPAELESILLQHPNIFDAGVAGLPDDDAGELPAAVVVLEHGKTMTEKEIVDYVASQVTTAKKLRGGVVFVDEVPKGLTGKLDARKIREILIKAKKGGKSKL
#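 Purified P. pyralis luciferase, 10 nM final, with Km-level 10 uM D-luciferin and 10 uM ATP in 50 mM Tris acetate pH 7.5, 10 mM Mg acetate, 0.01% Tween-20, 0.05% BSA; 6-point qHTS titration about 60 µM downward; luminescence read.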
# ELG1 DNA repair: inhibitors of ELG1-dependent DNA repair in HEK293T cells; HEK293T ELG1-luciferase reporter, luminescence, 16 h; DNA damage induced by 5-fluorouridine; Potency, µM (series often up to 46.1 µM), inactives show top-dose activity change, negative = inhibition, most hits filed as inhibitors; actives 2.3% (n = 330,000); note: % is set by controls: 0 for no effect and ±100 for the full control effect; nearly all actives have a fitted effect of over 55% in size
#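 Overnight (16 hr) co-exposure of 2,000 cells/well to 5-fluorouridine and compound at 37 °C preceded detection. Luciferase was quantified via ONE-Glo luminescence; loss of signal denotes inhibition.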
# Rab9 promoter act: Rab9 promoter activation; Huh7 Rab9 promoter-luciferase reporter, luminescence, 24 h; Potency, µM (series often up to 9.22 µM), for inactives: at the top dose activation, negative = inhibition, hits mostly activators; actives 2.8% (n = 320,000); AID 485297; note: % of control where 0% means no effect; nearly all actives have a fitted effect of over 60% in size
#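 Luminescence from Amplite-detected luciferase (10 minutes, ambient) reports Rab9 promoter activation. Before that, stable Rab9-luciferase Huh7 cells (1500/well, reduced-serum OP-MEM I plus 10% FBS) were exposed to compound for 24 hours at 37C.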
# ELG1 genotox: inducers of genotoxicity in HEK293T ELG1-luciferase cells | actives 1.3% (n = 330,000) | Potency, µM (doses to about 46 µM), for the others: at the top dose activity change, positive = activation, actives largely listed as activators | HEK293T ELG1-luciferase reporter, luminescence, 16 h; note: % of control where 0% means no effect; nearly all actives have a fitted effect of over 60% in size
#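 Genotoxicity was scored as increased ELG1-luciferase reporter signal, measured by ONE-Glo luminescence (30 min, room temperature). Compound or vehicle exposure of the HEK293T reporter cells lasted 16 hr at 37°C.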
# SMN2 splice up: SMN2 splice variant enhancement. Potency, µM (top dose mostly 46.1 µM), for inactives: at the highest dose activity change, positive = activation, usual class: activators. HEK293 SMN2-luciferase splicing reporter, luminescence, 30-36 h. actives 2.8% (n = 210,000); note: % of control where 0% means no effect; nearly all actives have a fitted effect of over 55% in size
#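 qHTS luciferase splicing reporter: luminescence rises when SMN2 exon 7 is included in transfected HEK293 cells. Compound exposure lasted 30-36 h at 37C, with 4.5 mM final sodium butyrate as control, followed by a ONE-Glo read.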
# NPC1 prom act: activates the NPC1 promoter; Huh7 NPC1 promoter luciferase reporter, 24 h; Potency, µM (series often up to 9.22 µM), for the others: top-dose activation, hits mostly activators; actives 2.4% (n = 320,000); AID 485313; note: % of control where 0% means no effect; nearly all actives have a fitted effect of over 60% in size
#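 Huh7 cells stably carrying NPC1 promoter–luciferase, plated in Opti-MEM with 10% FBS for 2 h, were exposed to compound in DMSO for 24 h at 37 °C; luciferase reagent was added for 10 min and luminescence read.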
# * marks the source's active call; other numbers are inactive results; ? = inconclusive; . = no result given; [ ] = remark or other dose. Calls come from the whole dose curve; as a rule, active = well fitted curve in the direction sought with a large enough effect; inconclusive = small, poorly fitted or top-dose-only effect, or another doubt; inactive = no such curve, though single readings can be large; an effect the other way counts as inactive or inconclusive. Potency is the fitted concentration of half-maximal effect.
SMILES,FLuc modulator,ELG1 DNA repair,Rab9 promoter act,ELG1 genotox,SMN2 splice up,NPC1 prom act
CCOc1ccc(CCn2c(-c3ccco3)nc3ccccc3c2=O)cc1OCC,3%,9.2µM*,-5%,-33%,?,-3%
O=C(Nc1ccc(N2CCCC2)c(Cl)c1)c1cccs1,2.4µM*,?,0.45µM*,2.3µM*,2.8µM*,0.71µM*
CC(=O)Nc1ccc2c(c1)OCCO2,7%,18%,8%,-1%,-7%,-7%
C/C(=N\Nc1cc(C)nc(-c2ccccc2O)n1)c1ccccc1O,15µM*,?,-2%,-14%,.,0%
Cc1ccc(S(=O)(=O)N2CCOCC2)cc1C(=O)OCC(=O)c1ccc(Br)cc1,3.8µM*,?,-4%,-3%,.,0%
N#CCCCS(=O)(=O)c1nnnn1-c1ccc(F)cc1Br,.,.,.,.,1%,.
O=C(c1ccc(N2CCCC2)c([N+](=O)[O-])c1)N1CCN(S(=O)(=O)c2ccccc2)CC1,3%,?,-15%,1%,.,-6%
CCCCn1c(N)c(N(CCOC)C(=O)c2ccc(-c3cccc(C(F)(F)F)c3)o2)c(=O)[nH]c1=O,2%,0%,-2%,1%,.,-1%
Cn1nc(-c2ccccc2)cc1NC(=O)c1cccs1,-12%,-4%,-4%,0%,.,14%
O=C(N/N=C/c1cccc(O)c1)c1ccc(COc2ccc3c(c2)CCC3)o1,19µM*,18%,?,?,-27%,?
CCCCNC(=O)c1cn(-c2ccc(OCC)cc2)c(=O)c2cc(OC)c(OC)cc12,-2%,23µM*,-2%[1.84 µM],-13%,5%,1%
CCOC(=O)Cc1csc(NC(=O)c2ccc3ncsc3c2)n1,15µM*,?,24%,3%,.,-23%
O=C(Nc1ccc(Cc2ccncc2)cc1)c1ccc(S(=O)(=O)N2CCCC2)cc1,0%,2.9µM*,-40%,-14%,-45%,-24%
COc1cc(OC)c(OC)cc1CNC(=O)c1ccc(COc2ccccc2)cc1,-12%,10µM*,-5%,-12%,.,0%
CCOc1ccc(C2CC(=O)Nc3c2c(=O)nc(SCc2ccccc2C)n3C)cc1OC (stereo unspecified),-18%,.,.,.,.,.
COc1cc(OC)cc(C(=O)Nc2cccc(-c3ccc(N4CCOCC4)nn3)c2)c1,1.5µM*,-6%,?,?,.,?
Cc1ccc(/C=N/NC(=O)CN2CCN(Cc3ccccc3)CC2)o1,-3%,-13%,-2%,-3%,.,0%
Cc1cccc(-c2noc(CN(C(=O)c3c(-c4ccccc4Cl)noc3C)C(C)C)n2)c1,-1%,21µM*,-9%,-16%,-21%,-2%
CCOC(=O)c1c(NC(=O)c2nn(C)cc2[N+](=O)[O-])sc(C)c1C,-1%,-5%,-6%,-2%,.,-12%
CCCCOc1cccc(-c2cc(C(=O)NNC(=S)NCC)c3ccccc3n2)c1,1.5µM*,?,16%,?,21%,7%
COC(=O)c1cc(S(=O)(=O)NCc2ccc(F)cc2)cn1C,5%,3%,3%,-2%,.,0%
CCN(CC(=O)NC(C)C)C(=O)[C@@H](NC(=O)c1ccco1)C(C)C,4%,-1%,0%,-1%,13%,0%
CCCC(=O)Nc1ccc(NC(=O)c2ccccn2)cn1,13µM*,?,2.8µM*,?,.,2.2µM*
CC(=O)Nc1nc(-c2ccc3c(c2)CC(C)N3C(=O)C2CC2)c(C)s1 (stereo unspecified),?,8.2µM*,3%,-8%,.,8%
O=C(NCc1cccs1)c1cc2ccccc2o1,19µM*,?,4%,15%,7%,23%
SMILES,FLuc modulator,ELG1 DNA repair,Rab9 promoter act,ELG1 genotox,SMN2 splice up,NPC1 prom act
O=C(Nc1ccsn1)c1ccc(Cl)cc1Cl,?,?,?,?,.,3.2µM*
Cn1ncc([N+](=O)[O-])c1C(=O)Nc1ccc(C2CCCCC2)cc1,-17%,-1%,20%,3%,-19%,22%
COc1cccc2cc(C(=O)N(Cc3ccccc3)CC3CCCO3)c(=O)oc12 (stereo unspecified),-5%,0%,1%,1%,1%,0%
Nc1nc(-c2ccc(-c3ccccc3)cc2)cs1,2.4µM*,?,0.4µM*,?,0.5µM*,0.79µM*
Cc1ccc(NC(=O)CN(C)C(=O)c2cc(-c3ccccc3)nn2-c2ccccc2)cc1,2%,-1%,0%,-6%,.,1%
CC(=O)Nc1ccc2nc(-c3ccc(Br)o3)[nH]c2c1,3.8µM*,?,3.5µM*,?,?,?
CC(C)NC(=O)CCCN1C(=O)c2ccccc2Sc2ncccc21,0%,20%,-3%,0%,.,-5%
COc1ccccc1N1CCN(S(=O)(=O)CCNC(=O)C2CCCCC2)CC1,8%,?,-5%,-20%,.,8%
COc1cc(C(=O)/C=C/c2cccnc2)ccc1O,19µM*,?,6%,-39%,.,-4%
COc1ccc(C(=O)OCC(=O)c2ccc3[nH]c(=O)[nH]c3c2)c(OC)c1OC,.,-6%,.,9%,.,.
CC(C)CC(NC(=O)CC12CC3CC(CC(C3)C1)C2)C(=O)NC1=NCCS1 (stereo unspecified),1%,-3%,0%,1%,.,-3%
COc1ccc(S(=O)(=O)Nc2ccc(N3CCOCC3)nc2)cc1,-1%,?,-2%,-10%,-10%,0%
Cc1ccc(OCC(=O)O/N=C(\N)c2ccccn2)cc1,13µM*,?,2.5µM*,?,13µM*,4µM*
Clc1ccc(-c2csc(=Nc3cccnc3)n2CCCn2ccnc2)cc1Cl,1%,8.2µM*,-6%,-13%,-46%,7%
CSc1nsc(SCC(=O)Nc2ccc(C(C)=O)cc2)n1,21µM*,?,15%,8.2µM*,13µM*,24%
O=C(NC1CCCCC1)C(c1ccc2ncccc2c1)N(Cc1cccs1)C(=O)c1cccs1 (stereo unspecified),-5%,16µM*,8%,-8%,-9%,-1%
NC(=S)N/N=C1\CC(c2ccc3c(c2)OCCO3)Oc2ccc(F)cc21 (stereo unspecified),?,-15%,-1%,-6%,.,-3%
O=C(NCc1ccccc1)c1cnc2n(c1=O)CCS2,3%,13%,10%,-1%,0%,13%
Cc1csc(NC(=O)c2ccc[nH]c2=O)n1,17µM*,?,3.5µM*,16µM*,.,4µM*
O=C(/C=C/c1c(F)cccc1Cl)Nc1ncccn1,15µM*,?,2.5µM*,?,14µM*,2.8µM*
